# The supplement of paper PMC12636033
# ± gives the standard deviation of the averaged measurements. Whole data set: some 33,000 sequences, median “E-score (rank enrichment, -0.5 to 0.5)” near -0.0028, cut for the highest 2% near 0.23. What follows is part of a selection rich in the highest values, with near analogues and random picks from the rest.
# System: 2Sb-muMax20 (muMax20 with two 1,3-bis(methyl)benzene Cys staples, A13C/A17C and Q88C/A92C, C-terminal Lys)
# Assay: PBM 8-mer E-score (E-score (rank enrichment, -0.5 to 0.5)); higher = stronger preferential binding
# Experimental: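 Protein binding microarray (universal PBM chip covering all 10-mers in fixed probe flanks) with chemically synthesized human Max(13-93) bHLH-LZ analogs (not full-length Max) bearing noncanonical residues (hArg, Tha, Aib, Nle at 65) and aromatic Cys staples. Read-out per 8-mer (and its reverse complement): E-score (rank-based enrichment, -0.5 to 0.5) and Z-score of median probe intensity.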
row,Sequence,PBM 8-mer E-score
1,CCGCCCCA,0.349 ± 0.038
2,CCCGCCCC,0.241 ± 0.1
3,GGCCCACA,-0.0654 ± 0.04
4,GTTTTGCA,0.0867 ± 0.05
5,AATTGCTG,0.0578 ± 0.078
6,GTCAATAA,0.075 ± 0.025
7,TCCCCTCA,0.247 ± 0.0079
8,ATGCTTCC,-0.0299 ± 0.042
9,GCAGCCAA,-0.0475 ± 0.046
10,CACATACG,0.0173 ± 0.041
11,ACGTAGGC,-0.161 ± 0.069
12,ACACGTGT,0.396 ± 0.015
13,ATATTATC,0.112 ± 0.0097
14,AACGTTCA,0.0627 ± 0.039
15,AATTTTCC,0.085 ± 0.0046
16,CTGTAGAA,0.0722 ± 0.0078
17,ATTGTATG,0.172 ± 0.066
18,GAGCCAAA,-0.057 ± 0.017
19,CTCGCGAC,0.107 ± 0.013
20,TCACCCAA,0.154 ± 0.032
21,ATGTTTAC,0.195 ± 0.0024
22,AATACGTA,0.231 ± 0.019
23,ATGCCATA,0.246 ± 0.022
24,AGGTGGGA,0.13 ± 0.12
25,CATTGGAC,-0.164 ± 0.097
26,ACTCTGCT,-0.214 ± 0.017

row,Sequence,PBM 8-mer E-score
1,ATAAATAG,0.111 ± 0.04
2,ATAAACAA,0.157 ± 0.019
3,ATAAATTG,0.165 ± 0.082
4,ATAGTAAT,0.0828 ± 0.014
5,GCCCCGCA,0.0269 ± 0.056
6,AATTAAAG,0.133 ± 0.025
7,ACGCATAA,0.17 ± 0.01
8,GGCATCAC,0.0631 ± 0.11
9,GGCCACAA,-0.0539 ± 0.0061
10,CATGCGTA,0.2542 ± 0.0016
11,ACAAACTA,0.152 ± 0.048
12,CCTTTTGC,-0.0513 ± 0.057
13,CCACGCGG,0.323 ± 0.026
14,ATAACACG,0.137 ± 0.063
15,ACGCACAA,0.0307 ± 0.012
16,CGCGCGCG,-0.0393 ± 0.0083
17,ATACAAAT,0.148 ± 0.12
18,GATTAAGA,0.129 ± 0.0066
19,GGCTGTGA,-0.181 ± 0.072
20,ACTATATG,0.143 ± 0.052
21,CGTTGCTA,0.237 ± 0.019
22,AAAACGAG,-0.00059 ± 0.034
23,GCTAGAAC,-0.0972 ± 0.085
24,TGAAGTAA,0.1 ± 0.05
25,GGGTTGTA,0.0272 ± 0.0033
26,AAATTGGG,0.211 ± 0.011

row,Sequence,PBM 8-mer E-score
1,ATCCACAA,0.0617 ± 0.059
2,GGCTCCGA,-0.22 ± 0.014
3,ACGTGTGG,0.151 ± 0.034
4,AATATTAG,0.178 ± 0.0068
5,CGTTTAAC,0.0567 ± 0.0093
6,AAACCCCC,-0.275 ± 0.038
7,CTGGCGCA,-0.166 ± 0.074
8,GAACATAA,0.198 ± 0.058
9,GGATGGCC,-0.241 ± 0.023
10,ATTGTACA,0.241 ± 0.042
11,ATAGGAGG,-0.0435 ± 0.015
12,ATGGGATA,0.145 ± 0.0055
13,AAGCCTGA,-0.17 ± 0.034
14,GATGGCAC,0.03519 ± 8.5e-05
15,AAGATGCT,0.0039 ± 0.035
16,ACCGTCAG,-0.115 ± 0.051
17,GGGAGACA,0.115 ± 0.016
18,ACTCCCCA,0.309 ± 0.0089
19,CATCATGA,0.0474 ± 0.048
20,GCTGGCTA,-0.249 ± 0.011
21,CCATATGC,0.125 ± 0.064
22,AAATAATG,0.2315 ± 0.002
23,AAATAGGC,0.0499 ± 0.12
24,ATAATTAA,0.141 ± 0.023
25,ACGCTGAC,-0.0415 ± 0.018
26,AATACGTC,0.0547 ± 0.024

row,Sequence,PBM 8-mer E-score
1,GAAAGCAA,0.0699 ± 0.014
2,AATAAATA,0.0902 ± 0.023
3,ACCCCATA,0.147 ± 0.013
4,ACCGTCAT,0.0687 ± 0.082
5,ATAGGAAT,-0.00103 ± 0.048
6,ATCACGTG,0.4 ± 0.014
7,CAACCTTG,-0.0156 ± 0.0055
8,AGATGTTG,-0.0885 ± 0.12
9,ACCCATAT,0.252 ± 0.051
10,GTCAATTA,-0.0609 ± 0.042
11,CCTTGTTA,0.281 ± 0.032
12,AATAGTGT,0.1565 ± 0.001
13,CCCATAAG,0.277 ± 0.06
14,AAAAATAT,0.16 ± 0.01
15,AACACAAG,0.141 ± 0.016
16,AAGGTACT,-0.0359 ± 0.027
17,CGTCTGAG,-0.115 ± 0.054
18,ACTATTAA,0.176 ± 0.026
19,AAATATGT,0.148 ± 0.031
20,AGACCGCC,-0.0551 ± 0.0086
21,ACCAAAGT,-0.131 ± 0.004
22,ATATCACA,0.112 ± 0.039
23,AAAAGTAT,0.083 ± 0.012
24,CCCAATTA,0.221 ± 0.021
25,GCATGTGA,0.159 ± 0.02
26,ACCACGCG,0.283 ± 0.02

row,Sequence,PBM 8-mer E-score
1,AGTGGGGA,0.3126 ± 0.0004
2,AGTAGGGG,0.306 ± 0.0088
3,AGTGGGTG,0.259 ± 0.0086
4,ATAACATG,0.192 ± 0.035
5,AACGAGAT,-0.0543 ± 0.025
6,GATTACCC,0.093 ± 0.041
7,CACATGTG,0.395 ± 0.00083
8,ATAAAAGC,0.113 ± 0.0099
9,GAATAAAA,0.0229 ± 0.074
10,AACGGCGA,-0.0512 ± 0.014
11,CGTATCTA,-0.126 ± 0.083
12,GGCCCCAA,0.134 ± 0.045
13,AGGCCCGG,-0.321 ± 0.063
14,GAGATACA,0.0204 ± 0.028
15,AATGGACA,0.0255 ± 0.059
16,GATTAGAA,0.00142 ± 0.015
17,CATAAAAG,0.00379 ± 0.14
18,TATTAAAA,0.142 ± 0.065
19,CAGCTCCG,-0.19 ± 0.065
20,AGGTACAA,0.0983 ± 0.038
21,TCGTGAAA,-0.2052 ± 0.00053
22,TGGAATAA,0.0314 ± 0.022
23,AACACGTG,0.4538 ± 0.0037
24,CTATTCAC,-0.0182 ± 0.015
25,AGCCCCCA,-0.192 ± 0.049
26,AAATTCCA,0.243 ± 0.0059

row,Sequence,PBM 8-mer E-score
1,ATATCCAT,0.137 ± 0.14
2,AGGGTGGC,0.0374 ± 0.1
3,ATATCATG,0.178 ± 0.016
4,GCCCCATA,0.356 ± 0.039
5,ACCTATAC,0.0485 ± 0.061
6,CATGTATA,0.15 ± 0.062
7,GTGGGGCA,0.0926 ± 0.0061
8,CCCATTAA,0.13 ± 0.0083
9,AGATCCAG,-0.0734 ± 0.013
10,CGGGGATA,0.0352 ± 0.012
11,AGGAGGGA,-0.0776 ± 0.0034
12,ACAATTGA,0.194 ± 0.031
13,CATAGATG,-0.111 ± 0.065
14,AACTGTGA,-0.0892 ± 0.026
15,ATCACCCA,0.0137 ± 0.037
16,CAAAAACA,0.00439 ± 0.066
17,AACATGTG,0.344 ± 0.044
18,ACGCTGCC,-0.0685 ± 0.038
19,AGGGAAAC,0.00477 ± 0.00053
20,CTAACACA,-0.028 ± 0.069
21,CAAATACA,0.23 ± 0.0088
22,TATAGGAA,0.255 ± 0.038
23,ACTGTATA,0.236 ± 0.042
24,TAAATATA,0.238 ± 0.0035
25,GAAATGGC,0.0246 ± 0.0079
26,GCCCCAAC,0.315 ± 0.0087

row,Sequence,PBM 8-mer E-score
1,AACCATAA,0.13 ± 0.018
2,ACTAATAG,0.261 ± 0.027
3,CAAATACC,0.0305 ± 0.029
4,AAATAGAA,-0.0324 ± 0.022
5,GGTCTCTA,-0.0733 ± 0.014
6,AGTTGTAG,0.0711 ± 0.018
7,TATTGGAA,0.0585 ± 0.0063
8,CTCGAGCC,0.0235 ± 0.047
9,GGGAATGA,0.322 ± 0.017
10,GAGTCGGA,-0.0932 ± 0.037
11,AAAACAGC,0.13 ± 0.037
12,ACAATACA,0.0315 ± 0.045
13,AACAAAAA,0.0552 ± 0.028
14,CTGAACTA,-0.149 ± 0.065
15,AATGCTTG,-0.00273 ± 0.049
16,CAGATGGG,-0.06 ± 0.043
17,GTTTCTGA,0.0103 ± 0.029
18,ACGCACAG,-0.146 ± 0.017
19,ACGTACGC,0.0419 ± 0.012
20,CACTTGGG,0.176 ± 0.012
21,TATATATA,0.326 ± 0.048
